Here are results for 26 compounds from PubChem BioAssay AID2314 (National Center for Advancing Translational Sciences (NCATS), 2010).

SMILES strings stand for the structures. Among all 300,000 compounds or so, about 37,000 (12%) were called active. Only a selection was taken, and actives are over-represented in it overall. Values without a mark were called inactive. Cut-off read from the data, not from the text of the source: active = max response mostly above about 13% (no sharp cut-off); inactive = mostly below about 14%.

The nature of this assay: Cycloheximide Counterscreen for Small Molecule Inhibitors of Shiga Toxin. Note: read at 38.3 µM for the half of the compounds with a filed dose; 0% is about no effect. To be noted: cell reporter, cycloheximide protein synthesis inhibition counterscreen; stronger effect = higher value.
Regarding `Nc1nc(NCC2CCCO2)nc(Nc2ccccc2F)c1[N+](=O)[O-]` (stereo unspecified), the max response was -2.31%.
Then `Cc1cccc(C(=O)OC(C)CN2CCCC2)c1` (stereo unspecified), with 6.5%; and `Cc1cc(C)cc(NC(=O)CCN2C(=O)c3ccccc3C2=O)c1`, with 7.24%; and `COc1ccc(-c2csc(NC(=O)COC(=O)c3ccc(Br)o3)n2)cc1`, with 33.7% (active).
Then `N#Cc1c(-c2ccc(F)cc2)cc(C2CC2)nc1SCC(=O)c1cccs1`, with -0.655%; and `CC1(C)Cc2cccc(OCC(=O)NCc3ccccc3)c2O1`, with -11.4%; and `O=C(O)CCN=C1CCc2ccccc2N1`, with -2.89%.
Regarding `Cc1cccc(C(=O)Nc2nnc(S(=O)(=O)N3CCCCCC3)s2)c1`, the max response was -1.9%.
Then `Cc1ccc(-n2c(C)cc(/C=C(\C#N)C(=O)NCC3CCCO3)c2C)cc1` (stereo unspecified), with 50.5% (active).
With `Cc1cnc(CN(C)C(=O)CC2C(=O)NCCN2Cc2cccc(F)c2F)[nH]1` (stereo unspecified) the figure was 3.11%.
Take `COc1ccc(-c2cn(-c3ccc(OC)cc3)c(=S)[nH]2)cc1`: the max response is 37.9% (active).
As to `O=C(Nc1ccc(N2CCOCC2)c(Cl)c1)c1ccc(S(=O)(=O)N2CCOCC2)cc1`, the max response is 5.48%.
As for `CC1=CC(C)(C)NC(=S)N1c1ccccc1`, the max response was -0.571%.
With `Cc1coc2c(O)cc3c(c12)OC1(N2CCCCC2)C(=O)NCCCC31` (stereo unspecified) the figure was -0.492%; with `O=C(/C=C\c1cn(-c2ccccc2)nc1-c1cccs1)N1CCOCC1`, 17.5% (active).
With `O=C(CCCc1ccccc1)NCc1ccccc1` the figure was 28.4% (active); with `Cn1c(=N)n(CC(O)c2cccs2)c2ccccc21` (stereo unspecified), -3.56%; with `NC1=NC(=O)C(Cc2cccc(Cl)c2Cl)S1` (stereo unspecified), -1.63%.
Then `O=C(Nc1ccc(S(=O)(=O)Nc2nccs2)cc1)c1cccc(S(=O)(=O)N2CCOCC2)c1`, with -1.31%; and `COc1ccc2c3c(c(=O)oc2c1)C1O[C@](CCCCN2C(=O)c4ccccc4C2=O)(Cc2c1ccc1ccccc21)O3`, with -1.56%; and `COc1ccccc1N1CCN(c2ncnc3sc(C)c(-c4ccccc4)c23)CC1`, with 23.3%.
`COc1ccc(-c2nc(CN3CCN(c4ncccn4)CC3)c(C)o2)cc1C`: the max response was -2.33%.
Then `Nc1cccc(-c2cc(-c3ccccc3)nc(-c3cccc(N)c3)n2)c1`, with -5.19%; and `COc1cccc(N(CC(=O)Nc2cccc(N(C)S(C)(=O)=O)c2)S(C)(=O)=O)c1`, with -2.16%.
As for `CC(=O)Nc1ccc(S(=O)(=O)N2CCC(C(=O)NC3CC3)CC2)cc1`, the max response was -6.68%.
Then `O=C(O)/C=C/c1ccc2c(c1)OCCO2`, with 5.58%.
